Screening results: PubChem BioAssay, National Center for Advancing Translational Sciences (NCATS)
In the library only some 3.4% were active in any assay of this set; here they are far more common.
Luciferase inh: inhibitors of firefly luciferase; Potency, µM (top dose mostly 57.1 µM), actives largely listed as inhibitors; purified firefly luciferase, luminescence, 8 min; 72,000 tested, 2.2% active; AID 411; P08659; also: nearly all actives have a fitted effect of over 40% in size
Target sequence (P08659 whole entry, looked up): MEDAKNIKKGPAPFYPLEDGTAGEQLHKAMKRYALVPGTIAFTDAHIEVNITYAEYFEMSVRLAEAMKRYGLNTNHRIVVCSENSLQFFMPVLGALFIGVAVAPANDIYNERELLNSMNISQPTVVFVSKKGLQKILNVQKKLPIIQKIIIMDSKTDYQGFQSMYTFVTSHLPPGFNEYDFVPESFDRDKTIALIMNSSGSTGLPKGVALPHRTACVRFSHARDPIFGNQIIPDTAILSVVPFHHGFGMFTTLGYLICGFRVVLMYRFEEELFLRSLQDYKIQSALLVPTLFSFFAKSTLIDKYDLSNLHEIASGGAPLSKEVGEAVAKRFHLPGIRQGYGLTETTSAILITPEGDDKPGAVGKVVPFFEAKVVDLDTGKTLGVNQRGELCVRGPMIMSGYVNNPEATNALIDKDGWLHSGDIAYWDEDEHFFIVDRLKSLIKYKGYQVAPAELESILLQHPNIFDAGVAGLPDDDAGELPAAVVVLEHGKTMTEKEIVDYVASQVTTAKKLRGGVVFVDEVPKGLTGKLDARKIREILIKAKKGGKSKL
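Titration-based qHTS; buffer 50 mM imidazole pH 7.2, 50 mM KCl, 7 mM MgCl2, 10 uM ATP, 0.01% Tween 20, 0.05% BSA; luciferase/luciferin detector mix added after compound; 8 min, ambient; luminescence.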
Peg3 imprint: induces erasure of genomic imprints in mouse ES cells; mouse ES Peg3-LacZ reporter, beta-gal luminescence, 40 h; Potency, µM (doses to about 60.7 µM), actives largely listed as activators; 110,000 tested, 0.02% active; AID 1948
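Each well holds 300 Peg3LacZ-Neo (maternal) female ES cells incubated 40 h at 37C, 5% CO2. LacZ is measured by BetaGlo luminescence, with AC50 and maximum efficacy derived from dose-response curves.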
p53ts 39C tox: p53ts cell cytotoxicity, nonpermissive temperature. H1299-p53A138V viability at 39C, ATP luminescence, 24 h. Potency, µM (top dose mostly 46.1 µM), hits mostly cytotoxic. 130,000 tested, 1.5% active. AID 902; also: nearly all actives have a fitted effect of over 55% in size
p53ts 32C kill: kills p53ts cells at the permissive temperature; H1299-p53A138V at 32C, ATP luminescence viability, 24 h; Potency, µM (series often up to 46.1 µM), hits mostly cytotoxic; 130,000 tested, 0.93% active; also: nearly all actives have a fitted effect of over 55% in size
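ATP-content luminescence (ATPlite) read-out after 24 h compound exposure at 32C in H1299-p53A138V cells (600/well). Tested up to 46 uM. Normalized to DMSO (0%) and 100 uM tamoxifen (100% killing); Hill-fit AC50.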
Tau filament bind: binders of human tau filaments | P10636 | recombinant tau filaments, thioflavin S fluorescence, 15 h; filaments grown with octadecylsulfate alongside compound | Potency, µM (top dose mostly 57.1 µM) | 71,000 tested, 2% active;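 also: actives lower thioflavin S fluorescence by blocking filaments or displacing dye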
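ThS-based fibril read: tau 1 uM final, inducer ODS 30 uM final, 37 C for 15 h, ex 450/em 510 nm.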
Large screens that a line does not name were inactive. Calls follow the shape of the dose curve; as a rule, active = well fitted curve in the direction sought with a large enough effect; inconclusive = small, poorly fitted or top-dose-only effect, or another doubt; inactive = no such curve, though single readings can be large; an effect the other way counts as inactive or inconclusive.

CC(C)(C)n1ncc2c(=O)n(CC(=O)Nc3ccc(Cl)cc3)cnc21	none
Clc1ccc(OCc2nc(-c3ccncc3)no2)c(Cl)c1	Luciferase inh 15.8µM, p53ts 39C tox inconclusive, p53ts 32C kill inconclusive
CCS(=O)(=O)c1oc(-c2ccc(F)cc2)nc1S(=O)(=O)c1ccccc1	p53ts 39C tox 2.5µM, p53ts 32C kill inconclusive (no result: Luciferase inh, Tau filament bind)
COc1ccc2sc(NC(=O)c3ccco3)nc2c1	Luciferase inh 7.94µM, p53ts 39C tox 10µM, p53ts 32C kill 10µM
CCOc1cc(C2c3c(oc4ccccc4c3=O)C(=O)N2c2ccccn2)ccc1O (configuration not stated)	none (no result: Luciferase inh, Tau filament bind)
O=C(NC1(C(F)(F)F)C(=O)Nc2c1c(=O)[nH]c(=O)n2CCc1ccccc1)c1ccc(Cl)cc1 (configuration not stated)	none (no result: Luciferase inh, Tau filament bind)
COc1ccccc1Cn1cc(C(=O)c2ccc(C)cc2)c(=O)c2cc(F)cc(F)c21	none (no result: Luciferase inh, Tau filament bind)
CCCCCn1c(-c2ccco2)nc2nc3ccccc3nc21	Tau filament bind 12.6µM
Cc1ccc(NC(=O)c2sc3nc(-c4cccs4)ccc3c2N)cc1F	none (no result: Luciferase inh, Tau filament bind)
CNc1nc(-c2cccc(C#N)c2)nc2ccccc12	Peg3 imprint 1.3µM
COc1ccc2nc(NC(=O)c3ccoc3C)sc2c1	Luciferase inh 3.16µM, p53ts 39C tox inconclusive, p53ts 32C kill 7.94µM
COC(=O)[C@H](C)NC(=O)/C=C/c1ccc(OC)cc1	none (no result: Luciferase inh, Peg3 imprint, Tau filament bind)
Cc1nnc(SCc2cnc(-c3ccc(C(C)C)cc3)s2)n1C	Luciferase inh 0.501µM, p53ts 39C tox 2µM, p53ts 32C kill 1.58µM
COc1ccc(-c2coc3cc(O)ccc3c2=O)c(OC)c1	none (no result: Luciferase inh, Tau filament bind)
Cc1cc(C)cc(NC(=O)c2sc3nc4n(c(=O)c3c2C)N=C(c2ccc(F)cc2)CS4)c1	none (no result: Luciferase inh, Tau filament bind)
CCOc1ccccc1NC(=O)c1c(NC(=O)c2ccccc2C)sc2c1CCC(C)C2 (configuration not stated)	none (no result: Luciferase inh, Tau filament bind)
Cc1cc(C)cc(NC(=O)Cn2cc(C(=O)C3CCCCC3)c3ccccc32)c1	p53ts 39C tox 10µM, p53ts 32C kill inconclusive (no result: Luciferase inh, Tau filament bind)
c1coc(-c2nc3nc4ccccc4nc3n2CC2CCCO2)c1 (configuration not stated)	none
Cc1ccccc1NC(=O)CSc1nc(-c2cccs2)nc2cc(=O)[nH]n12	none (no result: Luciferase inh, Tau filament bind)
O=c1c(-c2ccc(Cl)cc2)nc2cnc(Oc3ccccc3)nc2n1C1CC1	Tau filament bind 12.6µM (no result: Peg3 imprint)
COc1cc(/C=C/C(=O)O)cc(OC)c1OC	none (no result: Luciferase inh, Tau filament bind)
CN(Cc1ccccc1)C(=O)[C@H](Cc1ccc2ccccc2c1)NC(=O)[C@@H]1CCCN1C(=O)Nc1ccccc1[N+](=O)[O-]	none (no result: Luciferase inh, p53ts 39C tox, p53ts 32C kill, Tau filament bind)
CCCc1cc(=O)oc2cc(C)c(CN3CCCC3)c(O)c12	Tau filament bind 12.6µM
COc1ccc(NC(=O)/C=C/c2ccc(Cl)cc2)cc1	none (no result: Luciferase inh, p53ts 39C tox, p53ts 32C kill, Tau filament bind)
COCc1nnc(NC(=O)c2cccs2)s1	none
COc1ccc(CNCCC(c2ccccc2)c2ccc3c(c2)OCO3)cc1 (configuration not stated)	p53ts 39C tox 15.8µM, p53ts 32C kill inconclusive (no result: Luciferase inh, Tau filament bind)
CC(C)C[C@@H](CC(=O)N[C@@H](CCC(=O)O)CC(=O)O)NC(=O)[C@@H]1CNCC[C@H]1NC(=O)C[C@H](CCCN)NC(=O)C[C@H](Cc1c[nH]c2ccccc12)NC(=O)[C@@H]1CCCC[C@H]1N	none (no result: Luciferase inh, Peg3 imprint, p53ts 39C tox, p53ts 32C kill)
COc1cc(C2c3c(oc4ccccc4c3=O)C(=O)N2c2ccc(C)cn2)ccc1O (configuration not stated)	Tau filament bind 12.6µM
CC(C)(C)n1ncc2c(=O)n(CC(=O)NCc3ccccc3)cnc21	Luciferase inh 20µM, Peg3 imprint inconclusive, p53ts 39C tox inconclusive
Nc1ccc(N=Nc2ccccc2)c(N)n1	Luciferase inh inconclusive, Tau filament bind 12.6µM
Clc1ccc(CSCCc2ccncc2)cc1Cl	none
Cc1nn(-c2ccccn2)c(C)c1Oc1ccccc1O	none
Nc1nnc(SCc2ccc(F)cc2Cl)s1	Tau filament bind 20µM
Oc1ccc(Nc2nc(-c3ccc(Cl)cc3)nc3ccccc23)cc1	p53ts 39C tox 16µM, p53ts 32C kill inconclusive (no result: Luciferase inh, Tau filament bind)
COc1ccccc1CCn1c(=O)c(-c2cccs2)nc2cncnc21	none
CCC(C)(C)NC(=O)Cn1c(=O)ccc2cc(S(=O)(=O)N3CCC(C)CC3)ccc21	none (no result: Luciferase inh, Tau filament bind)
COc1ccc(S(=O)(=O)Nc2ccc(C)cc2)cc1OC	none
c1ccc(Cn2c(-c3ccco3)nc3nc4ccccc4nc32)cc1	Tau filament bind 7.94µM
COCCn1c(C)cc(C(=O)CSc2nncn2-c2ccccc2)c1C	Luciferase inh inconclusive, p53ts 39C tox inconclusive, p53ts 32C kill inconclusive
COc1ccc2c(c1OC)C(=O)N(c1cccc(C)c1)C2	Luciferase inh 7.9µM, p53ts 39C tox 5µM, p53ts 32C kill 7.9µM
Cc1nc(-c2coc3cc(OCC(=O)O)ccc3c2=O)cs1	Luciferase inh 4µM (no result: Peg3 imprint, p53ts 39C tox, p53ts 32C kill, Tau filament bind)
O=C(Nc1ccccc1F)c1ccc2c(Cl)c3c(nc2c1)CCC3	p53ts 39C tox 1.58µM, p53ts 32C kill 1.26µM (no result: Luciferase inh, Tau filament bind)
COc1ccc(-c2coc3cc(O)ccc3c2=O)cc1	p53ts 39C tox inconclusive, p53ts 32C kill inconclusive, Tau filament bind 32µM
CCN(CC)S(=O)(=O)c1ccc2c(c1)nc(CN(C)C(=O)c1cccc(Cl)c1)n2C	none (no result: Luciferase inh, Tau filament bind)
O=C(CSCc1ccc(F)cc1)N1CCc2c([nH]c3ccccc23)C1c1ccc(F)cc1 (configuration not stated)	none (no result: Luciferase inh, Tau filament bind)
N#CCCN1CCN(C(=S)c2ccc(-c3ccc(Cl)cc3)o2)CC1	Tau filament bind 25µM
COc1cccc(Cn2c(=O)c(-c3ccc(Cl)cc3)nc3cncnc32)c1	p53ts 39C tox inconclusive, Tau filament bind 25µM
Cc1cc(C)c2sc(N(Cc3cccnc3)C(=O)CCS(=O)(=O)c3ccccc3)nc2c1	p53ts 39C tox 16µM (no result: Luciferase inh, Tau filament bind)
Cc1cc(N)n(-c2ncnc3scc(-c4ccc(Cl)cc4)c23)n1	p53ts 39C tox inconclusive (no result: Luciferase inh, Peg3 imprint, Tau filament bind)
COc1ccc(/C=N/NC(=O)c2cc(-c3ccc(Cl)cc3)n[nH]2)cc1OC	none (no result: Luciferase inh, Peg3 imprint, Tau filament bind)
COc1ccccc1Cn1c(-c2ccco2)nc2nc3ccccc3nc21	Luciferase inh 3.16µM, Tau filament bind 15.8µM
CCOC(=O)c1cc2occc2n1CCCN1C(=O)c2ccccc2C1=O	Tau filament bind 15.8µM (no result: Peg3 imprint)
O=c1c2ccccc2nc(-c2ccco2)n1Cc1ccccc1	none
COc1ccc(-c2nnc(SCC(=O)Nc3cccc(C(F)(F)F)c3)nc2-c2ccc(OC)cc2)cc1	none (no result: Luciferase inh, Tau filament bind)
Cc1ccc(NC(=O)c2cc3ccccn3n2)cc1F	p53ts 39C tox inconclusive, p53ts 32C kill 13µM (no result: Luciferase inh, Tau filament bind)
Cc1nnc(NC(=O)c2sc3ccccc3c2Cl)s1	Luciferase inh 2µM, p53ts 39C tox 0.631µM, p53ts 32C kill 1.26µM
CC(=O)c1ccc(N2CCN(C(=O)C3CCN(S(=O)(=O)c4c(C)noc4/C=C/c4ccc(C)cc4)CC3)CC2)cc1	none (no result: Luciferase inh, Tau filament bind)
CCCCS(=O)(=O)c1oc(-c2ccc(F)cc2)nc1S(=O)(=O)c1ccc(C)cc1	p53ts 39C tox 4µM, p53ts 32C kill 13µM (no result: Luciferase inh, Tau filament bind)
